AmpC nodet inh: inhibitors of E. coli AmpC beta-lactamase without detergent | P00811 | AmpC nitrocefin hydrolysis, absorbance 480 nm, no detergent | Potency, µM (series often up to 28.7 µM), for inactives: top-dose activity change, negative = inhibition | 1.8% of 71,000 active; also: % of control where 0% means no effect
Target sequence (P00811 whole entry, looked up): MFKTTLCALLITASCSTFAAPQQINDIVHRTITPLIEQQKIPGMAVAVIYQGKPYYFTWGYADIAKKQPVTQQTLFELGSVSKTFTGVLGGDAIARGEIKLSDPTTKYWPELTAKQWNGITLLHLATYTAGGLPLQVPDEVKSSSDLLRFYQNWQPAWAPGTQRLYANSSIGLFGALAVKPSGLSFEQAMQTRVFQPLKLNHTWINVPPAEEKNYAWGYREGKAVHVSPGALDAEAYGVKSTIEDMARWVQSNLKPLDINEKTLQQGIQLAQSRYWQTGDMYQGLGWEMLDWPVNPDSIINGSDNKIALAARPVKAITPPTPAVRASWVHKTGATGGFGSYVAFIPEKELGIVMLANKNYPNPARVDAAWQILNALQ
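Enzyme, pH 7.0 phosphate. Compound titrations were pre-incubated with AmpC for 15 min at room temperature before nitrocefin (stock 800 uM) addition; product formation was recorded at 480 nm every 20 s for 4 min.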
Prx2 Sm inh: inhibitors of Schistosoma mansoni peroxiredoxin 2. S. mansoni Prx2 activity coupled to TGR/GSH (TGR is thioredoxin glutathione reductase), NADPH fluorescence loss, qHTS. Potency, µM. 0.07% of 65,000 active
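Purified S. mansoni TGR and Prx2 in pH 7.4 phosphate buffer with EDTA and Tween-20 were preincubated with compounds for 15 min. Further NADPH/GSH was added, then a 2.5 mM H2O2 aliquot initiated turnover, followed kinetically by NADPH fluorescence.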
LT uptake inh: anthrax lethal toxin internalization inhibition. 0.67% of 70,000 active. Cells, anthrax lethal toxin internalization, FRET ratio (460/530). AID 912. Potency, µM (doses to about 40 µM), for the others: at the highest dose activity change, negative = inhibition, usual class: inhibitors; also: % is scaled to controls: 0 for no effect and ±100 for the full control effect; nearly all actives have a fitted effect of over 50% in size
AmpC det inh: blocks E. coli AmpC beta-lactamase in presence of detergent. P00811. purified AmpC, nitrocefin hydrolysis with detergent. Potency, µM (top dose mostly 28.7 µM), for inactives: top-dose activity change, negative = inhibition. 0.09% of 71,000 active. AID 584; active = well fitted curve in the direction sought with a large enough effect; inconclusive = small, poorly fitted or top-dose-only effect; also: % is scaled to controls: 0 for no effect and ±100 for the full control effect
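E. coli AmpC (5.3 nM) in 20 mM phosphate pH 7.0 with 0.01% Triton X-100, preincubated 15 min RT with compound; nitrocefin (2 uL of 800 uM stock) hydrolysis followed by 480 nm absorbance every 20 s over 4 min.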
* marks the source's active call; other numbers are inactive results; ! = repeats disagree; [ ] = another dose, or the depositor's remark. Sampled rows, rich in hits. Any-hit rate of the full collection: about 2.6%. Unless noted, calls follow the shape of the full dose curve. Potency is read from the fitted curve at half-maximal effect.

How did COc1ccc(OCCC(=O)NC2=NCCS2)cc1 do in these assays?
AmpC nodet inh: -2%; Prx2 Sm inh: >57; LT uptake inh: 14%; AmpC det inh: -5%

Results for CCCCC(C=O)CC (configuration not stated) ?
AmpC nodet inh: 12%; LT uptake inh: 0%; AmpC det inh: 14%

How did CCCSc1nc(C)c(-c2csc(C(C#N)=C3CCCC3)n2)cc1C#N do in these assays?
AmpC nodet inh: 13µM*; Prx2 Sm inh: >57; LT uptake inh: -12%; AmpC det inh: 0%

How did C=CC=O do in these assays?
AmpC nodet inh: -4%; LT uptake inh: 13%; AmpC det inh: 10%

How did Cc1ccn2cc(C(=O)Nc3ccccc3N3CCOCC3)nc2c1 do in these assays?
AmpC nodet inh: 38%; Prx2 Sm inh: >57; LT uptake inh: inconclusive; AmpC det inh: -3%

How did O=C(Cc1ccccc1)Nc1nc2ccccc2[nH]1 do in these assays?
AmpC nodet inh: -17%; Prx2 Sm inh: >57; LT uptake inh: -7%; AmpC det inh: -5%

How did NCCc1c[nH]c2ccc(OC(=O)C(=O)O)cc12 do in these assays?
AmpC nodet inh: -3%[5.75 µM]; Prx2 Sm inh: >57; LT uptake inh: -3%[8 µM]; AmpC det inh: -1%[5.75 µM]

What do the screens show for `Cc1cccc(C2CC(c3ccc(Cl)cc3)Nc3nc(N)nn32)c1` (configuration not stated)?
AmpC nodet inh: 4µM*[single pt active]; Prx2 Sm inh: >57; LT uptake inh: -2%; AmpC det inh: 12%

Results for CN(Cc1ccco1)C(=O)C(Cc1ccccc1)NS(=O)(=O)c1ccc2c(c1)CCC(=O)N2 (configuration not stated) ?
AmpC nodet inh: 4µM*[single pt active]; Prx2 Sm inh: >57; LT uptake inh: 2%; AmpC det inh: 17%

Results for CCC(Sc1nccn1C)C(=O)Nc1nnc(C)s1 (configuration not stated) ?
AmpC nodet inh: 4µM*[single pt active]; Prx2 Sm inh: >57; LT uptake inh: -10%; AmpC det inh: 8%

Results for O=c1c(O)c(-c2ccc(O)cc2)oc2ccc(O)cc12 ?
AmpC nodet inh: 16µM*[single pt active]; Prx2 Sm inh: inactive; LT uptake inh: -20%; AmpC det inh: -2%

Results for COc1ccc2c(c1)c(CCN1CCOCC1)c(C)n2C(=O)c1cccc(Cl)c1Cl ?
LT uptake inh: 13µM*

What do the screens show for `CCc1nccn1S(=O)(=O)c1ccc(OC)c(OC)c1`?
AmpC nodet inh: 4µM*[single pt active]; Prx2 Sm inh: >57; LT uptake inh: -6%; AmpC det inh: 17%

Results for COc1ccccc1-c1cc(C(=O)N2CCc3ccccc3C2)no1 ?
AmpC nodet inh: 17%; Prx2 Sm inh: >57; LT uptake inh: inconclusive; AmpC det inh: 7%

How did CCOC(=O)c1sc(NC(=O)c2noc3c2CCCC3)c(C(=O)OCC)c1C do in these assays?
AmpC nodet inh: 4µM*[single pt active]; Prx2 Sm inh: >57; LT uptake inh: -13%; AmpC det inh: 13%

What do the screens show for `COc1ccc(S(=O)(=O)n2nc(-c3cc(OC)c(OC)c(OC)c3)cc2N)cc1OC`?
AmpC nodet inh: 130%; Prx2 Sm inh: >57; LT uptake inh: 16%; AmpC det inh: 6%

What do the screens show for `Cc1cccc(-c2nc(CS(=O)CC(=O)N3CCN(C)CC3)c(C)o2)c1` (configuration not stated)?
AmpC nodet inh: 4µM*[single pt active]; Prx2 Sm inh: >57; LT uptake inh: 4%; AmpC det inh: 10%

How did COc1cccc(-c2cc(C(=O)NCc3ccc(Cl)cc3)no2)c1 do in these assays?
AmpC nodet inh: 13µM*[single pt active]; LT uptake inh: 5%; AmpC det inh: 3%

What do the screens show for `COC(=O)[C@@H]1C[C@H]1[C@@H](NC(=O)OCc1ccccc1)c1ccccc1`?
AmpC nodet inh: 21%; Prx2 Sm inh: >57; LT uptake inh: 9%; AmpC det inh: -2%

What do the screens show for `N#CS.N=C=S.N=C=S.[Cu].[NH2-].[NH2-].[NH2-].[NH2-].c1ccc2ncccc2c1`?
AmpC nodet inh: 0%[5.75 µM]; Prx2 Sm inh: >57; LT uptake inh: -16%[8 µM]; AmpC det inh: -2%[5.75 µM]

What do the screens show for `N[C@@H](Cc1cc(-c2ccc(Cl)cc2Cl)cc(CP(=O)(O)O)c1O)C(=O)O`?
AmpC nodet inh: inconclusive; Prx2 Sm inh: >57; LT uptake inh: inconclusive; AmpC det inh: 16µM*

How did CC[C@@H](c1ccccc1)n1c(=O)n2n(c1=O)[C@H]1[C@H](O)[C@H]3O[C@@H]3/C(=N/OC[C@@H](O)COCc3ccco3)[C@@H]1CC2 do in these assays?
LT uptake inh: -9%[8 µM]

Results for Cc1ccc(Cn2ccc(NC(=O)c3cc(-c4ccc(F)cc4)on3)n2)cc1 ?
AmpC nodet inh: 7.9µM*; Prx2 Sm inh: >57; LT uptake inh: -6%; AmpC det inh: 7%

What do the screens show for `CCNC(=O)[C@@H]1O[C@@H](n2cnc3c(NCc4ccccc4)ncnc32)[C@@H](O)[C@H]1O`?
AmpC nodet inh: 2%; Prx2 Sm inh: >57; LT uptake inh: inconclusive; AmpC det inh: -3%

Results for O=C=Nc1ccc(Cc2ccc(N=C=O)cc2)cc1 ?
AmpC nodet inh: 16µM*; LT uptake inh: -9%; AmpC det inh: 9%

What do the screens show for `COc1cccc(-c2cncnc2-n2ccnc2)c1`?
AmpC nodet inh: -16%; Prx2 Sm inh: >57; LT uptake inh: 8%; AmpC det inh: -11%

What do the screens show for `CSCC[C@@H]1NC(=O)C/C=C\[C@@H](C)COC(=O)[C@@H](C)COC1=O`?
LT uptake inh: -15%[0.32 µM]

Results for CCCNC(=O)C(Cc1ccccc1)NS(=O)(=O)c1ccc2c(c1)CCC(=O)N2 (configuration not stated) ?
AmpC nodet inh: 4µM*[single pt active]; Prx2 Sm inh: >57; LT uptake inh: -14%; AmpC det inh: 13%

How did N#Cc1c(N2CCCC2)nc(N)c2c(N)nc(N3CCCC3)cc12 do in these assays?
AmpC nodet inh: 51%; Prx2 Sm inh: >57; LT uptake inh: -15%; AmpC det inh: 8%

Results for CC[N+](CC)(CC)CCOc1cccc(OCC[N+](CC)(CC)CC)c1OCC[N+](CC)(CC)CC ?
AmpC nodet inh: 13µM*!; Prx2 Sm inh: inconclusive; LT uptake inh: -4%[3.58 µM]; AmpC det inh: -5%[12.8 µM]

What do the screens show for `COc1ccccc1S(=O)(=O)Cc1ccc(C(=O)NC2CCCCC2)o1`?
AmpC nodet inh: 12%; Prx2 Sm inh: >57; LT uptake inh: -9%; AmpC det inh: -1%

How did O=C(/C=C\c1ccc(O)c(O)c1)OCCc1ccccc1 do in these assays?
AmpC nodet inh: -22%; Prx2 Sm inh: >57; LT uptake inh: inconclusive; AmpC det inh: -1%

Results for CCOC(=O)c1ccc(N2CSC3=C(C#N)C(c4cccs4)CC(=O)N3C2)cc1 (configuration not stated) ?
AmpC nodet inh: 2.5µM*; Prx2 Sm inh: >57; LT uptake inh: -19%; AmpC det inh: 7%

Results for O=C(CCCCn1c(=O)[nH]c2ccccc2c1=O)N1CCN(c2cccc(C(F)(F)F)c2)CC1 ?
AmpC nodet inh: 93%; Prx2 Sm inh: >57; LT uptake inh: inconclusive; AmpC det inh: -4%

What do the screens show for `Cc1ccc(C(=N)c2ccccc2Cc2cccc3ccccc23)c2ccccc12`?
AmpC nodet inh: 2%[5.75 µM]; Prx2 Sm inh: >57; LT uptake inh: 2.5µM*; AmpC det inh: -2%[5.75 µM]

What do the screens show for `Cc1nc(NC(=O)c2ccccc2)sc1-c1csc(NCc2ccco2)n1`?
AmpC nodet inh: 13µM*; Prx2 Sm inh: >57; LT uptake inh: inconclusive; AmpC det inh: 14%

Compound activity from PubChem BioAssay.
